GBA activity up: glucocerebrosidase activity enhancement; P04062; L444P Gaucher fibroblasts, 4-MU-glucoside fluorescence, 3 days; activation, % at 10 µM; 30,000 compounds, 0.44% hits; AID 784; in the data active = activation above about 65%;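 note: 0% = vehicle wells and 100% = positive control wells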
Target sequence (P04062 whole entry L483P): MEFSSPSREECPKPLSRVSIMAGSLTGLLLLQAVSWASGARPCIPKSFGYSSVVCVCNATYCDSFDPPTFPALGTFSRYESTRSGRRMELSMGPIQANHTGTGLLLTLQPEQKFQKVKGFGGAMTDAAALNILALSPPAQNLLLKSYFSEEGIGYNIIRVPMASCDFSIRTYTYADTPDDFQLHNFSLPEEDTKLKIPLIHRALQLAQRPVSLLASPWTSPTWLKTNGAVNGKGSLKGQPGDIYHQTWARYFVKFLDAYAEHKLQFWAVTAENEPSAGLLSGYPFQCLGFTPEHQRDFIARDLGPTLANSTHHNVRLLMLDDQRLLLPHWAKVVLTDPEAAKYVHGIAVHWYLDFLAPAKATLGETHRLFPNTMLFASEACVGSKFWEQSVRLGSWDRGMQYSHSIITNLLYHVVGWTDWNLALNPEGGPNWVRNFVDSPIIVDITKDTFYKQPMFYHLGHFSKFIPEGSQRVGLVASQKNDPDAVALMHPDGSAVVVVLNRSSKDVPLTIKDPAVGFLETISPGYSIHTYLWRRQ
* marks the source's active call; other numbers are inactive results. This excerpt belongs to a sample that is enriched for hits.

SMILES	GBA activity up
COc1cc(C)c(S(=O)(=O)N2CCCC2)cc1C	-30
Cc1ccc2c(c1)N(CCC(=O)NCCCOC(C)C)C(=O)C(C)O2 (configuration not stated)	-11
COc1ccc(-c2cc(C(F)(F)F)nc(NCc3ccco3)n2)cc1OC	-36
O=C1CSc2ccccc2N1Cc1ccc(F)cc1	37
Cc1ccc(C)n1-c1ccc(C(=O)NCC2CCCO2)cc1 (configuration not stated)	93*
CCNC(=O)CSc1nc2cc(OC)c(OC)cc2c(=O)n1CCC1=CCCCC1	11
Cc1cc(=O)oc2cc3c(cc12)OCCN3	14
CCC(C)n1cnc2c(c1=O)c1nc3ccccc3nc1n2-c1ccc2c(c1)OCCO2 (configuration not stated)	-88
CCCCOc1ccccc1NC(=O)CC1SC(=NCC)N(CC)C1=O (configuration not stated)	0
Cc1cccc(CN2CCN(CC(=O)O)C2=O)c1	12
CCn1c(SCC(=O)Nc2cc3oc4ccccc4c3cc2OC)nnc1-c1cccs1	-5
O=C(COC(=O)CCC(=O)c1ccc2c(c1)OCCO2)NCc1ccc2c(c1)OCO2	-21
CCc1ccccc1NC(=O)CSc1nnc(-c2ccco2)n1N	-31
Cc1cc2ccccc2c(=O)n1CC(=O)N1CCN(c2cccc(Cl)c2)CC1	-13
O=C(CCCNS(=O)(=O)c1cccc2nsnc12)NCCc1ccccc1	3
O=C(CN1C(=O)c2ccccc2S1(=O)=O)NCc1ccccn1	-13
CCOC(=O)NC1(NC2CCCCC2)Oc2ccccc2O1	-1
CCOC(=O)c1nn(-c2ccccc2)c(=O)c(C#N)c1C	3
O=C(CCNS(=O)(=O)c1cccc2nsnc12)NC1CCN(Cc2ccccc2)CC1	86*
Cn1nnnc1SCCOc1ccc(C#N)cc1	-5
COc1ccccc1CC(=O)NCC1CCCO1 (configuration not stated)	10
CC1=C(C)C(=O)NC(Nc2nc(C)c3cc(C)cc(C)c3n2)N1 (configuration not stated)	-51
CCOc1cc(C(=O)CSc2nnc(CNc3ccc(Cl)cc3)o2)ccc1NC(=O)CC	-61
CCCCS(=O)(=O)Nc1ccc(C(=O)NCC2CCCO2)cc1 (configuration not stated)	-10
Cc1cc2nnc(SCC(=O)NCc3ccco3)n2c2ccccc12	-13
SMILES	GBA activity up
Cc1ccc(-c2nnn(CC(=O)Nc3ccccc3N3CCOCC3)n2)cc1	-18
CS(=O)(=O)N1CCC(C(=O)Nc2ccc(Br)cc2F)CC1	-49
Cn1cc(C(=O)NCCc2ccccc2)c(=O)c2cc(S(=O)(=O)N3CCOCC3)ccc21	-10
Cc1ccccc1CS(=O)(=O)Cc1ccc(C(=O)NCCCN2CCOCC2)o1	23
CC(=O)N1CCc2cc(Br)cc(S(=O)(=O)NCCCN3CCC(C)CC3)c21	4
Clc1ccc(C2=Nn3c(nnc3-c3cccnc3)SC2)s1	-14
O=C(Nc1ccccc1N1CCCC1)c1cc2ccccc2o1	-30
Cc1cc(C)c2cc(CN(CC3CCCO3)S(=O)(=O)c3ccc4c(c3)OCCO4)c(=O)[nH]c2c1 (configuration not stated)	-45
COc1cccc(-c2n[nH]c(=S)n2Cc2ccco2)c1OC	6
COc1ccc2c(CSc3nc4nc(C)cc(C)n4n3)cc(=O)oc2c1	-8
CCc1cccc2c(C#N)cn(CC(=O)NCCOC)c12	1
CCOC(=O)CCCOC(=O)c1ccc(S(=O)(=O)N(C)C)cc1	-29
O=C(O)CN1C(=O)CSc2ccccc21	-8
O=C(CSc1n[nH]c(-c2ccccc2)n1)c1ccc(O)c(O)c1	-13
Cc1ccccc1CS(=O)(=O)Cc1ccc(C(=O)NCc2ccco2)o1	171*
O=S(=O)(NC1CC1)c1cccc(S(=O)(=O)N2CCCC2)c1	-17
Cc1cc(S(=O)(=O)N2CCN(c3ncccn3)CC2)ccc1-n1cnnn1	-15
CCOc1cc2[nH]c(=O)n(CCCCCC(=O)NCc3ccc4c(c3)OCO4)c(=O)c2cc1OCC	-23
S=c1[nH]nc(Cc2ccccc2)n1Cc1ccco1	101*
COc1ccc(CNC(=O)CN(CC2CCCO2)C(=O)CNS(=O)(=O)c2ccccc2)cc1 (configuration not stated)	-7
CCOC(=O)N1CCC(NC(=O)CCc2nc(-c3ccc(C)cc3)no2)CC1	6
Cn1c(/C(C#N)=C(\O)c2ccc(S(=O)(=O)N3CCCCC3)cc2)nc2ccccc21	71*
O=C(Nc1cccc(C(F)(F)F)c1)C1CCCN1S(=O)(=O)c1cccc2cccnc12 (configuration not stated)	-3
O=c1[nH]c(CSc2nnc(NCCCN3CCOCC3)s2)nc2cc(Cl)ccc12	12
COC(=O)c1ccc(NC(=O)CN2CCN(S(=O)(=O)c3cc(Cl)ccc3OC)CC2)cc1	-18
SMILES	GBA activity up
Cc1cccc(NC(=O)c2cnc3n(c2=O)CCS3)c1	-8
CCOC(=O)c1c(C)n(C)c2cc(Br)c(C(=O)OC)cc12	-11
COc1ccc(C(CC(=O)O)NC(=O)c2cccs2)cc1 (configuration not stated)	-2
NC(=O)c1cnn2c(C(F)(F)F)cc(-c3ccc(F)cc3)nc12	-48
COc1cc2c(C(=O)NCCCN3CCN(c4cccc(Cl)c4)CC3)cn(C)c(=O)c2cc1OC	85*
Cc1cc2c(C)cc(=O)oc2c2c1NCCC2	76*
CCOC(=O)N1CCN(Cc2nc(N)nc(Nc3ccc(Oc4ccccc4)cc3)n2)CC1	9
O=C(O)CC(NC(=O)OCc1ccccc1)c1ccccc1 (configuration not stated)	-11
COc1ccc(CNC(=O)CN(CC2CCCO2)C(=O)CNS(=O)(=O)c2ccc(C)cc2)cc1 (configuration not stated)	76*
COCc1cc(C)nc(SCC(=O)Nc2ccccc2C)c1C#N	52
Brc1ccc(C2=Nn3c(nnc3-c3cccnc3)SC2)s1	98*
COc1ccc(CNC(=O)CCCNS(=O)(=O)c2cccc3nonc23)cc1	183*
CCN(CC)S(=O)(=O)c1ccc2oc(C(=O)NCc3ccc(F)cc3)c(C)c2c1	-54
COc1ccc(S(=O)(=O)C(C#N)c2nc3ccccc3nc2N2CCCCC2)cc1 (configuration not stated)	96*
Cc1ccc(CNn2cnnc2SCC(=O)NC(C)(C)C)cc1	-22
O=C(N1CCOCC1)N1CCN(c2ccccn2)CC1	15
C[N+](C)(C)C/C=C1/COCO1	-13
Cc1ccc(CS(=O)(=O)CCC(=O)N2CCOCC2)cc1	-42
CC1=C(C(N)=O)C(c2cccnc2)n2nc(-c3cccc(C)c3)nc2N1 (configuration not stated)	27
COCc1nnc(NC(=O)c2ccc(S(=O)(=O)N(C)C3CCCCC3)cc2)o1	79*
CCN(CC)C(=O)CSc1nnc(-c2ccco2)n1Cc1ccco1	-8
CCOC(=O)CN1C(=O)CSc2ccccc21	73*
COc1ccc(NC(=O)CN2CCN(S(=O)(=O)c3ccc(C(C)C)cc3)CC2)cc1OC	66*
COc1ccc(C2C=C(c3ccc(Br)s3)Nc3ncnn32)cc1OC (configuration not stated)	-6

Screening data: PubChem BioAssay, The Scripps Research Institute Molecular Screening Center
